Only a selection was taken, and the strongest signals are over-represented in it overall.
Experiments:
Assay in all cases: glycan array binding signal (z-score within array); higher = stronger binding
Conditions in all cases: glycan notation: IUPAC condensed, linker removed
[1] = target: Fuc(a1-2)Gal(b1-3)GlcNAc6S
Procedure, shortened: (§1)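 The binding signal is a Z-score computed within each array. Data were drawn from 3228 arrays in the Consortium for Functional Glycomics database, restricted to those with a known protein sequence. Scores were averaged over arrays of the same protein sequence at different concentrations or buffers, and over linkers, and negative values can be taken as non-binding.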

[2] = target: Fuc(a1-2)Gal(b1-3)[Fuc(a1-4)]GlcNAc(b1-2)Man(a1-3)[Fuc(a1-2)Gal(b1-3)[Fuc(a1-4)]GlcNAc(b1-2)Man(a1-6)]Man(b1-4)GlcNAc(b1-4)[Fuc(a1-6)]GlcNAc(b1-4)[Fuc(a1-6)]GlcNAc
Procedure, shortened: as §1

[3] = target: Fuc(a1-2)Gal(b1-4)Glc
Procedure, shortened: as §1

[4] = target: Fuc(a1-2)Gal(b1-4)GlcNAc
Procedure, shortened: as §1

[5] = target: Fuc(a1-2)Gal(b1-4)[Fuc(a1-3)]GlcNAc
Procedure, shortened: as §1

[6] = target: Fuc(a1-2)Gal6S(b1-4)GlcNAc
Procedure, shortened: as §1

[7] = target: Fuc(a1-2)[Gal(a1-3)]Gal(b1-3)GlcNAc
Procedure, shortened: as §1

[8] = target: Fuc(a1-2)[Gal(a1-3)]Gal(b1-4)[Fuc(a1-3)]GlcNAc
Procedure, shortened: as §1

[9] = target: Fuc(a1-2)[GalNAc(a1-3)]Gal(b1-3)GlcNAc
Procedure, shortened: as §1

[10] = target: Fuc(a1-2)[GalNAc(a1-3)]Gal(b1-3)GlcNAc(b1-2)Man(a1-3)[Fuc(a1-2)[GalNAc(a1-3)]Gal(b1-3)GlcNAc(b1-2)Man(a1-6)]Man(b1-4)GlcNAc(b1-4)GlcNAc
Procedure, shortened: as §1

[11] = target: Fuc(a1-2)[GalNAc(a1-3)]Gal(b1-4)Glc
Procedure, shortened: as §1

[12] = target: Fuc(a1-2)[GalNAc(a1-3)]Gal(b1-4)GlcNAc
Procedure, shortened: as §1

[13] = target: Fuc(a1-2)[GalNAc(a1-3)]Gal(b1-4)GlcNAc(b1-2)Man
Procedure, shortened: as §1

[14] = target: Fuc(a1-2)[GalNAc(a1-3)]Gal(b1-4)GlcNAc(b1-2)Man(a1-3)[Fuc(a1-2)[GalNAc(a1-3)]Gal(b1-4)GlcNAc(b1-2)Man(a1-6)]Man(b1-4)GlcNAc(b1-4)GlcNAc
Procedure, shortened: as §1

[15] = target: Fuc(a1-2)[GalNAc(a1-3)]Gal(b1-4)GlcNAc(b1-3)Gal(b1-4)GlcNAc
Procedure, shortened: as §1

[16] = target: Fuc(a1-2)[GalNAc(a1-3)]Gal(b1-4)GlcNAc(b1-3)Gal(b1-4)GlcNAc(b1-3)Gal(b1-4)GlcNAc
Procedure, shortened: as §1

[17] = target: Fuc(a1-3)[Gal(b1-4)]GlcNAc(b1-6)GalNAc
Procedure, shortened: as §1

[18] = target: Gal(a1-3)Gal(b1-4)[Fuc(a1-3)]GlcNAc
Procedure, shortened: as §1

[19] = target: Gal(b1-3)GalNAc(a1-3)[Fuc(a1-2)]Gal(b1-4)Glc
Procedure, shortened: as §1

[20] = target: Gal(b1-3)GalNAc(a1-3)[Fuc(a1-2)]Gal(b1-4)GlcNAc
Procedure, shortened: as §1

[21] = target: Gal(b1-3)GlcNAc
Procedure, shortened: as §1

[22] = target: Gal(b1-3)GlcNAc(b1-2)Man(a1-3)[Gal(b1-3)GlcNAc(b1-2)Man(a1-6)]Man(b1-4)GlcNAc(b1-4)GlcNAc
Procedure, shortened: as §1

[23] = target: Gal(b1-3)[GlcNAc(b1-6)]GalNAc
Procedure, shortened: as §1

[24] = target: Gal(b1-3)[Neu5Ac(a2-6)]GlcNAc(b1-6)Gal(b1-4)Glc
Procedure, shortened: as §1

[25] = target: Gal(b1-4)GalNAc(a1-3)[Fuc(a1-2)]Gal(b1-4)GlcNAc
Procedure, shortened: as §1

[26] = target: Gal(b1-4)GlcNAc(b1-2)Man
Procedure, shortened: as §1

[27] = target: Gal(b1-4)GlcNAc(b1-3)Gal(b1-4)GlcNAc(b1-3)Gal(b1-4)GlcNAc
Procedure, shortened: as §1

[28] = target: Gal(b1-4)GlcNAc(b1-3)Gal(b1-4)GlcNAc(b1-3)Gal(b1-4)GlcNAc(b1-3)Gal(b1-4)GlcNAc(b1-2)[Gal(b1-4)GlcNAc(b1-3)Gal(b1-4)GlcNAc(b1-3)Gal(b1-4)GlcNAc(b1-3)Gal(b1-4)GlcNAc(b1-6)]Man(a1-6)[Gal(b1-4)GlcNAc(b1-3)Gal(b1-4)GlcNAc(b1-3)Gal(b1-4)GlcNAc(b1-3)Gal(b1-4)GlcNAc(b1-2)Man(a1-3)]Man(b1-4)GlcNAc(b1-4)[Fuc(a1-6)]GlcNAc
Procedure, shortened: as §1

[29] = target: Gal3S(b1-4)[Fuc(a1-3)]Glc6S
Procedure, shortened: as §1

B1: Gal 4 (Mus musculus), P56470 (protein)
chain: MAYVPAPGYQPTYNPTLPYYQPIPGGLNVGMSVYIQGVASEHMKRFFVNFVVGQDPGSDVAFHFNPRFDGWDKVVFNTLQGGKWGSEERKRSMPFKKGAAFELVFIVLAEHYKVVVNGNPFYEYGHRLPLQMVTHLQVDGDLQLQSINFIGGQPLRPQGPPMMPPYPGPGHCHQQLNSLPTMEGPPTFNPPVPYFGRLQGGLTARRTIIIKGYVPPTGKSFAINFKVGSSGDIALHINPRMGNGTVVRNSLLNGSWGSEEKKITHNPFGPGQFFDLSIRCGLDRFKVYANGQHLFDFAHRLSAFQRVDTLEIQGDVTLSYVQI
glycan array binding signal (z-score) [1]: 4.25 | glycan array binding signal (z-score) [2]: -0.312 | glycan array binding signal (z-score) [3]: -0.196 | glycan array binding signal (z-score) [4]: -0.232 | glycan array binding signal (z-score) [5]: -0.234 | glycan array binding signal (z-score) [6]: -0.199 | glycan array binding signal (z-score) [7]: 2.26 | glycan array binding signal (z-score) [8]: -0.266 | glycan array binding signal (z-score) [9]: 4.51 | glycan array binding signal (z-score) [10]: 6.91 | glycan array binding signal (z-score) [11]: 5.4 | glycan array binding signal (z-score) [12]: 3.27 | glycan array binding signal (z-score) [13]: 4.19 | glycan array binding signal (z-score) [14]: 3.77 | glycan array binding signal (z-score) [15]: 4.64 | glycan array binding signal (z-score) [16]: 4.02 | glycan array binding signal (z-score) [17]: -0.301 | glycan array binding signal (z-score) [18]: -0.234 | glycan array binding signal (z-score) [19]: 4.95 | glycan array binding signal (z-score) [20]: 3.84 | glycan array binding signal (z-score) [21]: -0.228 | glycan array binding signal (z-score) [22]: -0.181 | glycan array binding signal (z-score) [23]: -0.234 | glycan array binding signal (z-score) [24]: -0.176 | glycan array binding signal (z-score) [25]: 4.23 | glycan array binding signal (z-score) [26]: -0.289 | glycan array binding signal (z-score) [27]: -0.171 | glycan array binding signal (z-score) [28]: -0.148 | glycan array binding signal (z-score) [29]: -0.18
